From PMC5540273 (PLoS ONE, 2017) come the findings set out here.
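Further: KINOMEscan kinase panel screen.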

This assay has as its system T1, CDC2L1.
T1 construct: gene CDK11B
As to conditions: concentration: 1 μM, replicates: in singlicate; n = 1.
Take `CS(=O)(=O)c1cccc(CNc2nc(Nc3ccc4c(c3)CCC(=O)N4)ncc2C(F)(F)F)c1`: the “%Inh” value amounted to 0%.
Turning to `O=C(O)C(F)(F)F.O=c1[nH]ccc2nc(N[C@@H]3CCNC3)nc(Nc3ccc4c(c3)S(=O)(=O)CC4)c12` [GSK2181306], the “%Inh” value is given as 0%.
In the case of `COc1cc(Nc2nccc(N3CCC(NS(=O)(=O)c4ccc(NC(C)=O)cc4)CC3)n2)cc(OC)c1OC` [GSK1379825] it was 0%; in that of `CN(C)CCNS(=O)(=O)c1ccc(-c2ccnc3[nH]ccc23)cc1` [GSK977620], 0%.
As for `Nc1cccc(-c2ccc3c(N)n[nH]c3c2)c1` [GSK2193613], the “%Inh” value is recorded as 7%.
In the case of `Cc1ccc(NC(=O)c2ccnc(N3CCCCC3)c2)cc1-c1ccc(C(=O)NCC2CC2)cc1` [GW775610] it was 6%; in that of `c1ccc(Oc2ccc(Nc3ccnc4cc(-c5ccc(CN6CCCCC6)o5)ccc34)cc2)nc1` [GW567143], 0%; in that of `CC(C)c1nc(-c2cccc(NS(=O)(=O)c3c(F)cccc3F)c2)c(-c2ccnc(Nc3ccc(N4CCOCC4)nc3)n2)s1.Cl` [GSK1723980], 0%.
Take `CN(c1ccc(NC(=O)N2CCN(CCCN3CCOCC3)CC2)cc1)c1ccnc(Nc2ccc(CS(C)(=O)=O)cc2)n1.Cl` [GW830899]: the “%Inh” value is given as 2%.
Turning to `Cn1cc(-c2ccc3c(c2)CCN3C(=O)Cc2cc(F)cc(F)c2F)c2c(N)ncnc21` [GSK2634140], the “%Inh” value turned out to be 0%.
In the case of `CC(C)NCC(Cc1ccccc1)NC(=O)c1cc(Br)c(-c2ccnc3[nH]ccc23)s1.Cl.Cl` (centres unmarked) [GSK1383281] it was 0%.
